An excerpt weighted towards active compounds, which were near 12% of everything screened.
Sm TGR block: S. mansoni TGR enzyme inhibition | purified TGR, DTNB reduction, TNB absorbance 405 nm | Potency, µM (series often up to 114 µM), most hits filed as inhibitors | 360,000 tested, 3% active | AID 485364; active means well fitted inhibition curve with a large enough effect; inconclusive means small, poorly fitted or top-dose-only effect; inactive means no such curve, though single readings can be large or run the other way; further: nearly all actives have a fitted effect of over 60% in size
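TGR 20 nM + NADPH 100 uM (dispensed conc.), cpd preinc 15 min RT; start with NADPH (500 uM addition) then DTNB (15 mM addition). Kinetic TNB absorbance, 405 nm filter. Four-parameter Hill fit across titration.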
CHX counter: counter-screen for Shiga toxin inhibitors: cycloheximide protein synthesis inhibition; cell reporter, cycloheximide protein synthesis inhibition counterscreen; 300,000 tested, 12% active; max response, %; AID 2314; in the data active means max response mostly above about 13%, no sharp cut-off; inactive means mostly below about 14%; further: read at 38.3 µM for the half of the compounds with a filed dose
Shiga toxin inh: blocks Shiga toxin action in Vero cells | Vero cells, Shiga toxin protein synthesis inhibition reporter | inhibition, % at 38.7 µM | 290,000 tested, 9.2% active | AID 2315; in the data active means inhibition mostly above about 28%, no sharp cut-off; inactive means mostly below about 43%
FMDV antiviral: antivirals against foot and mouth disease virus; 410,000 tested, 1.2% active; Potency, µM (titrated, usually from 57.9 µM), actives largely listed as inhibitors; FMDV antiviral cell-based qHTS; calls by dose curve; tested in HEK293T cells; further: read-out not given here; nearly all actives have a fitted effect of over 45% in size
Of the large screens only hits and unclear results are named; the others gave an inactive call.

O=C1c2ccccc2C(=O)C1(CO)c1ccccc1	CHX counter 33.7, Shiga toxin inh 105.5
Cc1ccc(OCc2nc(-c3ccc(C(=O)NCCc4ccc(Cl)cc4)cc3)oc2C)cc1	none (no result: CHX counter, Shiga toxin inh)
O=C1NC(=O)C(=Cc2ccc(Cl)c(Cl)c2)S1	none (no result: Sm TGR block, CHX counter, Shiga toxin inh)
C=C(C(=O)c1ccccc1)C(NC(C)(C)C)c1ccccc1 (stereo not given)	FMDV antiviral 10µM (no result: Sm TGR block, CHX counter, Shiga toxin inh)
COc1ccc(-c2nc(C#N)c(NCc3ccco3)o2)cc1	CHX counter 28, Shiga toxin inh 73
O=C(Nc1nc(-c2ccc3c(c2)OCCO3)cs1)C1CCCC1	CHX counter 49, Shiga toxin inh 149
Cc1ccc(C(=O)Nc2cc(-c3nc4ncccc4o3)ccc2C)c(C)c1	none (no result: CHX counter, Shiga toxin inh)
O=C(Nc1ccc2ncccc2c1)c1ccccc1	none
COc1ccc(-c2onc(C)c2C)cc1S(=O)(=O)NCC1CCN(Cc2cc(C)ccc2C)CC1	none (no result: CHX counter, Shiga toxin inh)
O=C(CSc1cccc[n+]1[O-])N1CCCc2ccccc21	CHX counter 23
COc1ccc(-n2nc(C(=O)N3CCN(c4ccccc4OC)CC3)c3c4ccccc4n(C)c3c2=O)cc1Cl	none (no result: CHX counter, Shiga toxin inh)
Cc1cccc(OCCCCn2c(C3CC(=O)N(c4ccc(C)cc4C)C3)nc3ccccc32)c1 (stereo not given)	FMDV antiviral inconclusive (no result: CHX counter, Shiga toxin inh)
COC(=O)CCS(=O)(=O)c1nc(-c2ccccc2)cc(C(F)(F)F)n1	Sm TGR block 8.91µM, FMDV antiviral 15.8µM
O=C(O)c1ncn(Cc2ccc(Br)cc2)c1C(=O)O	FMDV antiviral 35µM
COc1cccc(NC(=O)c2cccnc2)c1	CHX counter 31.6
CCOc1c(Cl)cc(CNc2ccc3[nH]c(=O)[nH]c3c2)cc1OC	none (no result: CHX counter, Shiga toxin inh)
CN=C(c1ccc(C)cc1)n1c(=S)nc(-c2ccc(C)cc2)n(C)c1=S	CHX counter 43, Shiga toxin inh 85
CCn1nnnc1SCC(=O)N1CCc2ccccc21	none (no result: Sm TGR block, CHX counter, Shiga toxin inh)
CCc1ccccc1NC(=O)/C(C#N)=C/c1ccc(Sc2ccccc2)o1	none
Cc1onc(-c2ccccc2Cl)c1C(=O)O/N=C(\N)c1ccccc1	Sm TGR block inconclusive, CHX counter 23.1
COC(=O)c1sccc1S(=O)(=O)N1CCN(c2ccccc2)CC1	none (no result: CHX counter, Shiga toxin inh)
CCCCc1nc2cc(C(=O)NCc3ccccn3)ccc2o1	CHX counter 10
CCOCCCNC(=O)Nc1cc(C(=O)NCc2ccc(C(C)C)cc2)ccc1N1CCCC1	none (no result: CHX counter, Shiga toxin inh)
COc1ccc(Cl)cc1NC(=O)c1cc2ccc3ccc(C)[nH]c3c2n1	none (no result: CHX counter, Shiga toxin inh)
N#C/C(=N\Nc1ccc(F)cc1)C(=N)N1CCCCC1	CHX counter 47, Shiga toxin inh 112 (no result: FMDV antiviral)
CCN(c1ccccc1)S(=O)(=O)c1ccc(NC(=S)NC(=O)c2cccs2)cc1	Sm TGR block inconclusive, Shiga toxin inh 30, FMDV antiviral inconclusive
CSc1ccc(CCNC(=O)c2ccc(-n3c(C)cc4c3CCCC4)cc2)cc1	none (no result: CHX counter, Shiga toxin inh)
O=C(OCn1ncc(Cl)c(Cl)c1=O)c1ccc(F)cc1	Sm TGR block 7.08µM (no result: FMDV antiviral)
Cc1cccc(OCC(=O)Nc2c(C(=O)N3CCN(c4ccccc4)CC3)oc3ccccc23)c1	none (no result: CHX counter, Shiga toxin inh)
Cc1c(/C=C/C(=O)c2ccc(Cl)s2)cnn1C	CHX counter 27
O=C(Nc1ccc(C(=O)N2CCCCC2)cc1)Nc1cccc(Cl)c1	CHX counter 32.7, Shiga toxin inh 72.4
Cc1csc(NC(=O)c2cc(-c3ccncc3)nc3ccccc23)n1	none
COc1ccc(/C=C2\SC(=O)N(CCCC(=O)Nc3ccc(C(=O)O)cc3)C2=O)cc1	FMDV antiviral 4µM (no result: Sm TGR block, CHX counter, Shiga toxin inh)
COc1ccc(OC(C)C(=O)Nc2ccc([N+](=O)[O-])cc2)cc1 (stereo not given)	FMDV antiviral inconclusive
COC(=O)c1ccc(COc2cc(C)ccc2C)o1	CHX counter 46, Shiga toxin inh 91
COc1ccc(NC(=O)NCCc2ccc(Cl)cc2)cc1OC	none
COC(C/C=C/C(=O)COCc1ccccc1)OC	Sm TGR block 16µM, CHX counter 18, Shiga toxin inh 42
O=C(N/N=C/c1ccncc1)c1ccc(NS(=O)(=O)c2cccs2)cc1	none
CCc1ccc(NC(=O)CSc2nc(=O)n(Cc3ccco3)c3c2CCC3)cc1	Sm TGR block 44.7µM (no result: CHX counter, Shiga toxin inh)
COc1ccc(NC(=O)CSc2ncc3c(n2)-c2ccccc2N(C)S3(=O)=O)cc1Cl	none (no result: CHX counter, Shiga toxin inh)
COCC(C)NC(=O)CCS(=O)(=O)c1nc(-c2ccc(OC)cc2)cc(C(F)(F)F)n1 (stereo not given)	Sm TGR block inconclusive, FMDV antiviral 31.6µM
COc1ccc(C(=O)/C=C/c2ccc(F)cc2)c(OC(=O)c2ccc([N+](=O)[O-])cc2)c1	CHX counter 22.9
CCOC(=O)N1CCC(NC(=O)CS(=O)Cc2nc(-c3ccc(OC)c(OC)c3)oc2C)CC1 (stereo not given)	Sm TGR block inconclusive
Cc1cc(C)c2c(N)c(C(=O)N/N=C/c3cccnc3)sc2n1	CHX counter 43
O=C1CC(N2CCCN(C3CC(=O)N(c4ccc(F)cc4)C3=O)CC2)C(=O)N1c1ccc(F)cc1 (stereo not given)	Sm TGR block 20µM
CCOc1ccc(CN(CCc2ccc3c(c2)OCO3)Cc2cc(OC)cc(OC)c2)cc1	FMDV antiviral inconclusive (no result: CHX counter, Shiga toxin inh)
O=S(=O)(Nc1ccc(N=Nc2ccccc2)cc1)c1ccccc1	none
Cc1cc(NC(=O)C2CCN(S(=O)(=O)c3ccc4[nH]c(=O)oc4c3)CC2)ccc1Br	FMDV antiviral inconclusive (no result: CHX counter, Shiga toxin inh)
Oc1ccccc1N=Cc1sc2ccccc2c1Cl	CHX counter 40, Shiga toxin inh 29
COc1ccc(C(=O)NNC(=O)C2CCCN(C3CC(=O)N(c4ccccc4)C3=O)C2)cc1 (stereo not given)	Sm TGR block 45µM
CCn1c2ccccc2c2cc(NC(=O)c3ccco3)ccc21	CHX counter 18.2 (no result: FMDV antiviral)
COC(=O)c1cccc(C(=O)NCc2nc(-c3ccccc3NC(C)=O)oc2C)c1	none (no result: Sm TGR block, CHX counter, Shiga toxin inh)
CC(=O)[C@@H]1[C@@H](C(=O)c2ccc(C)cc2)[C@]2(C(=O)Nc3ccccc32)[C@H]2C=Cc3cc(F)ccc3N12	Sm TGR block inconclusive
COc1ccc(C2CC(c3ccccc3)=NN2c2ccc(N)cc2)cc1 (stereo not given)	CHX counter 39, Shiga toxin inh 44, FMDV antiviral 40µM
COc1cccc(Nc2nc(-c3cccc(N4C(=O)c5ccccc5C4=O)c3)cs2)c1	CHX counter 33
NC(=O)c1ccc(OCC2CCCO2)cc1 (stereo not given)	none
Cc1ccc(SCC(=O)NC2CC2)cc1	none
Fc1ccccc1-c1nc(-c2cnccc2C(F)(F)F)no1	CHX counter 15
CCOc1ccc(OCCCC(=O)NC2=NCCS2)cc1	none
CC(/C=C1\SC(=O)N(CC(=O)Nc2cccc(O)c2)C1=O)=C\c1ccccc1	none
CCOc1ccccc1NC1(c2ccccc2)C(=O)c2ccccc2C1=O	none (no result: CHX counter, Shiga toxin inh)
Cn1nc(C(=O)Nc2ccc(S(=O)(=O)NCc3ccco3)cc2)c2ccccc2c1=O	CHX counter 53, Shiga toxin inh 52
O=C1NC(=O)/C(=C/c2ccc(O)cc2)S1	CHX counter 36, Shiga toxin inh 75
CC1CCc2[nH]c3ccc(C(=O)Nc4ccc(C(=O)N(C)C)cc4)cc3c2C1 (stereo not given)	none
Cc1cccc(N2CCN(C(=O)C3CCN(S(=O)(=O)c4cn(C)cn4)CC3)CC2)c1C	none (no result: CHX counter, Shiga toxin inh)
